Molecules are shown by their SMILES. Inconclusive results are not listed. The source made the active and inactive calls. Calls follow the shape of the dose curve; as a rule, active = well fitted inhibition curve with a large enough effect; inconclusive = small, poorly fitted or top-dose-only effect; inactive = flat fitted curve, though single readings scatter.

This test has as its system CRL-7250. The experiment in a line: qHTS assay to identify novel small-molecules to repurpose for Merkel cell carcinoma treatment (AID 1296009). Also: nearly all actives have a fitted effect of over 60% in size. The conditions noted are these: MCC and control cell lines, CellTiter-Glo viability, 72 h; series mostly up to 92 µM; activity change, negative = cytotoxicity: at the top concentration. In outline:
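qHTS format: cells treated with library compounds in DMSO across 8 (NPC) or 11 (MIPE) concentrations. Readout after 72 hr at 37 degree celsius was CellTiter-Glo luminescence.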
In general terms: In qHTS, concentration-response curves come from the screen itself.
`CC(=O)OC1CC(C(C)(C)O)OC2CCC3(C)OC4=C(C(=O)C=C5C(C)C(OC(C)=O)C6(C)C(C)OC546)C(O)C3C12C` (centres undefined): the “outcome” value was “inactive [at 17.4 µM]”. For `C=CC1C(OC2OC(CO)C(O)C(O)C2O)OC=C2C(=O)N3C(C(=O)O)Cc4c([nH]c5ccccc45)C3CC21` (centres undefined) the value was “inactive [at 17.4 µM]”; for `CC1(C)CC[C@]2(C(=O)O[C@@H]3O[C@H](CO)[C@@H](O)[C@H](O)[C@H]3O)CC[C@]3(C)C(=CCC4[C@@]5(C)C[C@@H](O)[C@H](O)C(C)(C)C5[C@H](O)C[C@]43C)[C@@H]2[C@@H]1O` (some centres undefined), “inactive [at 17.4 µM]”; for `COc1ccc(/C=C/C(N)=O)cc1OC`, “inactive”. Then `C=C[C@]1(C)C=C2CCC3C(C)(CCC[C@@]3(C)C(=O)O)C2CC1` (some centres undefined), with “inactive”; and `CCOc1nc2c(N)ncnc2n1CC`, with “inactive”; and `C[C@@H]1O[C@@H](O[C@H]2[C@H](O[C@H]3CC[C@@]4(C)C(CC[C@]5(C)C4CC=C4C6CC(C)(C)CC[C@]6(C(=O)O[C@@H]6O[C@H](CO[C@@H]7O[C@H](CO)[C@@H](O[C@@H]8O[C@@H](C)[C@H](O)[C@@H](O)[C@H]8O)[C@H](O)[C@H]7O)[C@@H](O)[C@H](O)[C@H]6O)CC[C@]45C)[C@]3(C)CO)OC[C@H](O)[C@@H]2O)[C@H](O)[C@H](O)[C@H]1O` (some centres undefined), with “inactive [at 9.27 µM]”.

Take `CC/C=C\CC1C(CC(=O)O)CCC1OC1OC(CO)C(O)C(O)C1O` (centres undefined): the outcome was inactive. For `COC1C=C(C)C(O)(CO)C2(C)CCCC(C)(C)C12` (centres undefined) the value was “inactive”; for `O=C(O)c1ccc(OC2OC(CO)C(O)C(O)C2O)cc1` (centres undefined), “inactive”. For `CCc1nnc(NS(=O)(=O)c2ccc(NC(=S)NC(=O)/C=C/c3ccc(F)cc3)cc2)s1` the value was “inactive”; for `C=C(C(=O)O)C1CC(O)C2(C)CCCC(C)(O)C2C1` (centres undefined), “inactive”; for `NC(N)=NCCC[C@H](NC(=O)c1sccc1NS(=O)(=O)c1cccc2nsnc12)C(=O)O`, “inactive”.

`COc1cc(C(=O)OC[C@@]2(O)CO[C@@H](O[C@H]3[C@H](Oc4ccc(O)cc4)O[C@H](CO)[C@@H](O)[C@@H]3O)[C@@H]2O)cc(OC)c1O`: the “outcome” value was “inactive [at 17.4 µM]”. Then `C=C1C(=O)OC2C1C(O)CC1(C)C(O)CCC(C=O)C21` (centres undefined), with “inactive”. With `CC(=O)O[C@]1(C(C)=O)CC[C@H]2[C@@H]3CCC4=CC(=O)CCC4=C3[C@@H](c3ccc(N(C)C)cc3)C[C@@]21C`, the result was inactive.

`N#CC1C(=O)N=C(c2cc(Cl)ccc2O)C=C1c1cc(OCc2ccccc2)cc(OCc2ccccc2)c1` (centres undefined): the result was inactive. Then `CC(=O)OC[C@@]12[C@H](O)C[C@]3(C)C(=CCC4[C@@]5(C)CC[C@H](O[C@@H]6O[C@H](C(=O)O)[C@@H](O[C@@H]7O[C@H](CO)[C@@H](O)[C@H](O)[C@H]7O)[C@H](O)[C@H]6O[C@@H]6O[C@H](CO)[C@@H](O)[C@H](O)[C@H]6O)[C@](C)(CO)C5CC[C@]43C)[C@@H]1CC(C)(C)[C@@H](OC(C)=O)[C@@H]2O` (some centres undefined), with “inactive [at 9.27 µM]”. For `O=C(O)c1cc(C(F)(F)F)ccc1N1CC[C@H](OCc2ccccn2)C1` the value was “inactive”. For `CC1=CC(=O)C(=C(C)C)CC2C(C)(O)CCC12O` (centres undefined) the value was “inactive”; for `C=C1C[C@@]23CCC4[C@@](C)(CCC[C@@]4(C)C(=O)OC)C2CC[C@@H]1C3` (some centres undefined), “inactive”; for `O=S(=O)(O)c1ccc(Nc2ncnc3c2ncn3[C@@H]2O[C@H](CO)[C@@H](O)[C@H]2O)cc1`, “inactive”. With `CC(C)(O)C1OC1C1=CC(=O)C2(C)OC2C1O` (centres undefined), the result was inactive. For `COc1cc(C2Oc3c(OC)cc(/C=C/C(=O)OC[C@H]4O[C@@H](OC(C)(C)C(=O)O)[C@H](O)[C@@H](O)[C@@H]4O)cc3C2CO)ccc1O` (some centres undefined) the value was “inactive [at 17.4 µM]”; for `CCCN1CCC=C(c2cc(-c3ccc(C)cc3)no2)C1`, “inactive”. As for `NC(=O)c1cccc(-c2cc(O)cc(OC(=O)NC3CCCCC3)c2)c1`, the “outcome” value is “inactive [at 17.4 µM]”.

Regarding `CC(C)C1CCC(C(=O)N[C@@H](Cc2ccccc2)C(=O)O)CC1` (some centres undefined), the result was inactive. For `O=C(NCc1nc2ccccc2c(=O)n1-c1ccc(F)cc1)Nc1ccc(Cl)c(C(F)(F)F)c1` the value was “inactive”.

For the compound `COCCN(C)Cc1ccc2nc3sc(C(=O)N(C)C4CCCCC4)cn3c2c1`, the compound was called inactive.
